36 molecules from PubChem BioAssay (NCATS) can be followed below.

Results filed as inconclusive are left out. A call without a number means that no potency is given here. Calls of active or inactive are those of the source. The call rests on the fitted dose curve; in most records, active means well fitted cell-killing curve with a large enough effect; inconclusive means small, poorly fitted or top-dose-only effect, or effect the other way; inactive means flat fitted curve, though single readings scatter.

In the assay the test system is Hek293T. In words: Primary qHTS to identify gynecologic anti-cancer compounds using libraries of approved drugs and bioactive compounds (AID 1345084). Further: nearly all actives have a fitted effect of over 55% in size. The conditions noted are these: Gynecologic cancer cell panel viability, ATPlite luminescence, 48 h, control line for the selectivity index; series mostly up to 57.5 µM. Summed up: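 Five-point cytotoxicity, 48 h drug exposure at 37 C, 5% CO2, on cells seeded 16 h beforehand. ATP content read by ATPlite luminescence.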
Turning to `O=C(NCCCCN1CCN(c2cccc(Cl)c2Cl)CC1)c1cc2ccccc2s1`, the Potency result was “inactive”.

`C/C=C/[C@@H]1C=C[C@@H]2C[C@H](C)CC[C@H]2[C@]1(C)/C(O)=C1/C(=O)[C@@H](CO)N(C)C1=O`: the Potency result was “inactive”.

Consider `N#CC(CCCN1CCN(/N=C/c2cccnc2)CC1)(c1ccccc1)c1ccccc1`, for which the Potency entry is “inactive”.

Turning to `CCc1cc2c(cc1CC)CC(NCC(O)c1ccc(O)c3[nH]c(=O)ccc13)C2` (stereo unspecified), the Potency result was “inactive”.

Take `CCCc1cc(C)n(C)c(=O)c1CN(C)C(=O)c1cc(-c2ccc(N3CCN(C(C)C)CC3)nc2)cc2c1cnn2C(C)C`: the Potency entry was “inactive”.

On to `COC(=O)c1cc(Br)cnc1N1CCC(NC2CCCCC2)C(O)C1` (stereo unspecified), for which the Potency result is “inactive”.

As to `Cc1ccc(C2(C(=O)N3CCC(n4nc(-c5ccccc5)oc4=O)CC3)CC2)cc1`, the Potency result was “inactive”.

As for `Cc1c(C2=CCN(C(=O)N(C)C(C)C)CC2)nnn1-c1cccnc1F`, the Potency result was “inactive”.

Consider `NC(N)=NC(=O)c1cnn(-c2cccc3ncccc23)c1C1CC1`, for which the Potency result was “inactive”.

On to `CC1(C)OC[C@H](NC(=O)Nc2ccc(Br)cc2Br)[C@H](c2ccccc2)O1`, for which the Potency result was “inactive”.

Take `O=C(Nc1ccccc1)c1ccc(Nc2nnc(-c3ccc(O)cc3)c3ccccc23)cc1`: the Potency entry was “inactive”.

`C/C(=C/C=C\C=C\Cc1cnco1)[C@@H](O)C(C)(C)C(N)=O`: the Potency result was “inactive”.

Take `CCC(C)CNCC(=O)N1CCC2SC=CC2C1COc1cccc(C)c1` (stereo unspecified): the Potency entry is “inactive”.

On to `CNC(=O)c1cc(Oc2ccc(NC(=O)c3cccc(C(F)(F)F)c3)cc2)ccn1`, for which the Potency result was “inactive”.

In the case of `CC(F)(F)CN1CCOc2c(nn(-c3ccccc3Cl)c2-c2ccc(Cl)cc2)C1=O`, the Potency result was “inactive”.

As to `COc1cc(CN(CCN)C(=O)c2cccs2)ccc1OCc1ccccc1`, the Potency result was “inactive”.

As for `CO[C@H]1[C@@H](O)[C@H](O[C@H]2CC[C@@]3(C)C(CCC4C3CC[C@]35COC6(COC(=O)C6)C3CCC45O)C2)O[C@@H](C)[C@@H]1OC1OC(CO)C(OC2OC(CO)C(O)C(O)C2O)C(O)C1O` (stereo partly specified), the activity change, negative = cytotoxicity was -29.3% [at 11.6 µM] (inactive).

Take `O=C1c2ccc(Nc3ccc(F)cc3F)cc2CCc2ccc(OCC(O)CO)cc21` (stereo unspecified): the Potency result was “inactive”.

Turning to `O=S(=O)(c1ccccc1)N(CC(F)(F)F)c1ccc(C(O)(C(F)(F)F)C(F)(F)F)cc1`, the Potency entry is “inactive”.

With `CCC(C)CNCC(=O)N1CCc2sccc2C1COc1cccc(C)c1` (stereo unspecified), the Potency entry is “inactive”.

Consider `COc1cc(C(C)C)c(Oc2cnc(N)nc2N)cc1I`, for which the Potency result was “inactive”.

`Cc1cc(C)cc(-c2cnc3cc(Cl)c(-c4cccc(O)c4)cc3c2OCCCN)c1`: the Potency entry was “inactive”.

As for `C=CC(C)(O)CC/C=C(\C)C(=O)OC1C(O)C(CO)OC(OC(=O)C23CCC(C)(C)CC2C2=CCC4C5(C)CCC(OC6OC(COC7OCC(OC(C)=O)C(O)C7OC7OC(COC(C)=O)C(O)C(O)C7OC(C)=O)C(O)C(O)C6OC6OCC(O)C(O)C6O)C(C)(C)C5CCC4(C)C2(C)C(O)C3O)C1OC1OCC(OC2OCC(O)C(OC3OCC(O)C(O)C3O)C2O)C(O)C1O` (stereo unspecified), the activity change, negative = cytotoxicity is -1.14% [at 6.55 µM] (inactive).

Regarding `CCc1cccc(CC)c1-n1c(C=C(C)C)c(C(=O)N2CCNCC2)cc(-c2nc(-c3ccc(C(F)(F)F)cc3)cs2)c1=O`, the Potency entry is “inactive”.

In the case of `Cc1nc(Nc2ccc(F)cc2)nc(N2CCc3ccccc3C2C)c1C` (stereo unspecified), the Potency entry was “inactive”.

Regarding `CCCn1ncc(CN2CCCC(C(=O)c3cccc(OC(C)C)c3)C2)c1C` (stereo unspecified), the Potency result is “inactive”.

With `Cc1ccc(N2CCN(CCC3NC(=O)c4ccccc43)CC2)cc1C` (stereo unspecified), the Potency result was “inactive”.

Consider `COc1ccc(S(=O)(=O)Nc2c(C)cc(C)cc2C)cc1`, for which the Potency entry was “inactive”.

Regarding `O=C(NS(=O)(=O)c1ccc(Br)s1)c1ccc(Cl)cc1Cl`, the Potency entry is “inactive”.

Turning to `CC1(C)CC[C@]2(C(=O)O)CC[C@]3(C)C(=CCC4[C@@]5(C)C[C@@H](O)[C@H](O)[C@@](C)(CO)C5CC[C@]43C)[C@@H]2[C@@H]1O` (stereo partly specified), the Potency result is “inactive”.

Consider `COc1cc2c(cc1-c1c(C)noc1C)ncc1[nH]c(=O)n(C(C)c3ccccn3)c12` (stereo unspecified), for which the Potency result is “inactive”.

Turning to `CC1(C)CCC(C)(C)c2cc(C#Cc3ccc(C(=O)O)cc3)ccc21`, the Potency entry was “inactive”.

For the molecule `Cc1nc2c(C(F)(F)F)cccc2nc1-c1ccc(-c2cccc(S(C)(=O)=O)c2)cc1`, the Potency result was “inactive”.

Regarding `CC(C)C[C@@H](C(=O)N[C@@H](Cc1ccc(OCc2ccccc2)cc1)C(=O)NC(C)(C)C)N(C)Cc1ccc(C(C)(C)C)cc1`, the Potency result was “inactive”.

Regarding `CC1=C(C(=O)OC2CCCCC2)C(c2ccc([N+](=O)[O-])cc2)C2=C(CC(C)(C)CC2=O)N1` (stereo unspecified), the Potency result was “inactive”.

As to `C[C@@H]1O[C@@H](O[C@H]2[C@H](OC(=O)[C@]34CCC(C)(C)C[C@H]3C3=CCC5[C@@]6(C)C[C@H](O)[C@H](O[C@@H]7O[C@H](C(=O)O)[C@@H](O)[C@H](O)[C@H]7O)[C@@](C)(CO)C6[C@H](O)C[C@@]5(C)[C@]3(C)C[C@H]4O)O[C@@H](CO)[C@@H]2O)[C@H](O)[C@H](O)[C@H]1O[C@@H]1OC[C@@H](O)[C@H](O[C@H]2OC[C@](O)(CO)[C@H]2O)[C@H]1O` (stereo partly specified), the activity change, negative = cytotoxicity is -4.09% [at 6.55 µM] (inactive).
